Assay outcomes from PubChem.
miR-122 inh = miR-122 suppressors via Renilla sensor increase, primary screen, cell-based, Huh7 psiCHECK-miR122, Renilla luciferase, single point. 48 h. activation, % at 12.5 µM. actives 0.14% (n = 340,000). AID 623901, 2012;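 active = mean activation of 30% or more, with every replicate also reaching 30%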;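 note: higher luciferase signal means stronger suppression of miR-122 activity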
Numbers stand for hits; . = inactive. Only a selection was taken, and hits are over-represented in it overall.

SMILES | miR-122 inh
C[C@H]1CCCCO[C@@H](CN(C)CC2CCCCC2)[C@@H](C)CN([C@@H](C)CO)C(=O)c2cc(NC(=O)Nc3cccc4ccccc34)ccc2O1 | 33
C[C@@H]1CN([C@H](C)CO)S(=O)(=O)c2ccc(C#Cc3ccccc3F)cc2O[C@H]1CN(C)C(=O)Cc1ccccc1 | .
C[C@@H]1CN([C@@H](C)CO)S(=O)(=O)c2ccc(-c3cccnc3)cc2O[C@H]1CN(C)Cc1ccccn1 | .
CNc1nc(NCC2CCCCC2)c2sccc2n1 | 43
CCCNC(=O)N1C[C@@H]2[C@H](c3ccccc31)[C@@H](CO)N2Cc1cc(F)ccc1F | 36
CO[C@@H]1CN(C)C(=O)c2cc(NC(=O)c3nc4ccccc4s3)ccc2OC[C@@H](C)N(Cc2ccncc2)C[C@@H]1C | .
CC(C)CC#Cc1cnc2c(c1)C(=O)N([C@H](C)CO)C[C@H](C)[C@H](CN(C)C(=O)NC1CCCC1)O2 | .
C[C@H]1CN([C@@H](C)CO)C(=O)c2cc(-c3cccnc3)cnc2O[C@H]1CN(C)S(C)(=O)=O | .
CC(=O)N(C)C[C@@H]1Oc2cc(C#C[C@H](C)O)ccc2S(=O)(=O)N([C@@H](C)CO)C[C@H]1C | .
C[C@H]1CN([C@@H](C)CO)C(=O)c2cc(/C=C/c3ccccc3)cnc2O[C@H]1CN(C)C(=O)C1CCOCC1 | .
COc1cccc(S(=O)(=O)N(C)C[C@H]2Oc3ncc(C#CCC(C)C)cc3C(=O)N([C@H](C)CO)C[C@@H]2C)c1 | .
CO[C@H]1CN(C)C(=O)c2ccc(NC(=O)NC(C)C)cc2OC[C@@H](C)NC[C@H]1C | .
COc1ccc(C(=O)N[C@H](C(=O)Nc2nc3ccccc3[nH]2)C(C)C)cc1 | .
Oc1c(Cl)cc(Cl)cc1/C=N/Nc1ncc(Br)cn1 | 62.2
C[C@@H]1CN([C@@H](C)CO)C(=O)c2cc(-c3ccc(C(=O)N(C)C)cc3)cnc2O[C@@H]1CN(C)C(=O)c1cccnc1 | .
COc1ccc(C(C(=O)NC2CCCCC2)N(C(=O)CCl)c2cccc(Cl)c2)cc1 (configuration not stated) | 55.4
CC(=O)N(C)C[C@@H]1Oc2cc(C#CC3CCCCC3)ccc2S(=O)(=O)N([C@H](C)CO)C[C@@H]1C | .
C[C@H](CO)N1C[C@H](C)[C@@H](CN(C)CC2CCOCC2)Oc2ncc(C#CCC3CCCC3)cc2C1=O | .
CC(=O)N(C)C[C@@H]1Oc2cc(C#CC3(O)CCCC3)ccc2S(=O)(=O)N([C@@H](C)CO)C[C@H]1C | .
Cc1ccccc1-c1ccc2c(c1)O[C@H](CN(C)C(=O)Nc1ccccc1)[C@H](C)CN([C@H](C)CO)S2(=O)=O | .
CO[C@@H]1CN(C)C(=O)c2ccc(NC(=O)C3CCC3)cc2OC[C@@H](C)NC[C@H]1C | .
CO[C@H]1CN(C)C(=O)c2cc(NC(=O)Nc3ccc(Cl)c(Cl)c3)ccc2OC[C@H](C)NC[C@H]1C | 51
C[C@@H]1CN([C@H](C)CO)C(=O)c2cc(C#CC3(O)CCCC3)cnc2O[C@H]1CN(C)Cc1cncnc1 | .
C[C@@H]1CN([C@H](C)CO)S(=O)(=O)c2ccc(Br)cc2O[C@@H]1CN(C)Cc1ccccn1 | .
O=C(C1CCOCC1)N1[C@H](CO)[C@H]2c3ccccc3NC[C@H]21 | 41.7
SMILES | miR-122 inh
C[C@@H]1CN([C@H](C)CO)C(=O)Cc2cc(NC(=O)Nc3ccc(C(F)(F)F)cc3)ccc2O[C@@H]1CN(C)C(=O)Nc1cccc2ccccc12 | .
C[C@@H]1CN([C@H](C)CO)C(=O)c2cc(-c3cccc(F)c3)cnc2O[C@@H]1CN(C)C(=O)c1ccccn1 | .
O=C(Nc1ccc(F)cc1)N1C[C@H]2[C@@H](c3ccccc31)[C@H](CO)N2C(=O)c1ccncc1 | 50
C[C@H]1CN([C@@H](C)CO)C(=O)c2cc(-c3ccc(F)cc3)cnc2O[C@H]1CN(C)CC1CCOCC1 | .
CC(=O)N(C)C[C@@H]1Oc2cc(C#CC3CCCCC3)ccc2S(=O)(=O)N([C@H](C)CO)C[C@H]1C | .
C[C@@H](O)C#Cc1ccc2c(c1)O[C@H](CN(C)C(=O)Cc1ccccn1)[C@@H](C)CN([C@@H](C)CO)S2(=O)=O | .
O=C(C1CC1)N(CCN(C(=O)C1CC1)c1ccccc1)c1ccccc1 | 30.4
C[C@H](CO)N1C[C@H](C)[C@H](CN(C)C(=O)c2ccncc2)Oc2cc(C#Cc3ccncc3)ccc2S1(=O)=O | .
COc1ccc(NC(=O)Nc2ccc3c(c2)OC[C@@H](C)NC[C@@H](C)[C@@H](OC)CN(C)C3=O)cc1 | .
C[C@H](CO)N1C[C@H](C)[C@@H](CN(C)Cc2cccc(F)c2)Oc2ncc(C3=CCCCC3)cc2C1=O | .
CC(C)CC#Cc1cnc2c(c1)C(=O)N([C@@H](C)CO)C[C@@H](C)[C@H](CN(C)C(=O)C1CCCCC1)O2 | .
C[C@@H]1CN([C@H](C)CO)S(=O)(=O)c2ccc(/C=C/c3ccccc3)cc2O[C@H]1CN(C)C(=O)c1cccnc1 | .
